The subject of one assay is RARb homodimer (NR concentration 270 nM). Briefly: PBM binding z-score (relative to random genomic background probes); higher = stronger binding; sequences stand for … in GC…GCGATTGACAGCGTAGAATGAAGG
The method in brief: (§1)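 Custom Agilent 4×180K protein-binding microarrays carried double-stranded probes, each with a 34-nt variable region. These regions held direct-repeat seeds, single-nucleotide variants, half-site ablations and random human genomic background sequences. Ligand-free nuclear receptor dimers were incubated on the arrays for 1 h, antibodies against each partner (one per run) detected binding, and scanned fluorescence was regression-normalized. Binding z-scores take the random background probes as reference.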
ACTAGTTGGTCAGCTGAGGTCACAGACAATTCGG had a PBM binding z-score of 4.19.

AACACAGGGTCATCGTAGGCCAGAGTACGCACAG displayed a PBM binding z-score of 3.59.

The sequence TAGCCTAGCTCATTGGGCCAGTATAGTACGCATC registered a PBM binding z-score of -0.698.

Take CCTACTGGGCCACGAGAGGTCATTGATTCAGTGA: the PBM binding z-score stood at 3.75.

In turn, TTACCAAGTTGAAAGGTCGTTGATGCACGCCTTG showed a PBM binding z-score of 2.1.

ACTATTAGTTGAGACGAGGACAACCGATAGGTTG showed a PBM binding z-score of 0.638.

In turn, CCTAGCAGGCCGGGGTCACTCAAGCATTTCGCTT yielded a PBM binding z-score of 3.68.

Turning to TCATATAGGTAAAGGTGAAGGTCGAACGATATGA, the PBM binding z-score is 2.28.

Take CCTACTGGGCCATTAGGTCATTGATATCAACGTT: the PBM binding z-score was 2.8.

ACAGACAGTTGATGAAGGTAACTCAGGCTATCAT displayed a PBM binding z-score of 0.387.

In turn, GCTGCTAGGTCAACTGATAGTCAGCTAAAGCTCG gave a PBM binding z-score of 3.15.

TAGCCTAGCTCATGGGCCAGTATACCACGCGAAC yielded a PBM binding z-score of -0.141.

In turn, AGAATGAGGTTATTAAGAACAGGGAATTGCGGTC had a PBM binding z-score of 0.842.

In the case of ATCTCTAGGTAAAAGTTCACTGAATCCCGAGGAT, the PBM binding z-score was 3.15.

The sequence GATACAGGGTCAAGGCGAGAGTACGCGTATTGAT had a PBM binding z-score of 3.23.

As to AGAATGAGGTTATTAAGATCAGGAAATTGCGGTC, the PBM binding z-score turned out to be 0.491.

Consider GCTAGCAGTCCATTTGGGTCACTCAATGACGGGC, for which the PBM binding z-score came out at 1.54.

With CCAGATAGGTGAAAGGTAACTCAGTCTGGTACGC, the PBM binding z-score was found to be 1.04.

Consider ATCGAAAGGTCGACGAGGCGAGTATACACCGTTT, for which the PBM binding z-score is 2.61.

Consider CTCGAAAGGTCGGGCTCAGGTGAGTATACCAAAC, for which the PBM binding z-score amounted to 2.49.

The sequence CGAACTAGGTCAAGGATAGTGAATCTCCGCACGC registered a PBM binding z-score of 3.08.

Take ATATGTAGGTTATCGGGTCATTCGGTTTGCGCAT: the PBM binding z-score was 2.88.

As to ATCTCTAGGTAAGACTCAGTGCAGTGAAGAACGC, the PBM binding z-score came out at 0.192.

The sequence CGTCCAAGGGCAGAGAGGTCAGTGAATGCCGAGT had a PBM binding z-score of 4.03.

AATACAGGGTCATCGTAGGCCACAGTACGCACAG: the PBM binding z-score stood at 4.02.

ATCTCTAGGTAAGAGTCAGTTCAGTGAAGAACGC: the PBM binding z-score amounted to 0.813.

Sequence AGAACGAGGGCAATGAGTTGATAGCCCGGGTGGC registered a PBM binding z-score of 0.793.

With TCTGCTCGGTCAACGATGGTCAGCTAATCTGCTA, the PBM binding z-score amounted to 1.65.

As to AGTCAAAGTTCACTAGGTAACGTAGGATTCAGCT, the PBM binding z-score turned out to be 3.85.

TCTGCTAGGTCAGTTGGTCATCTAACGAGCTGCC returned a PBM binding z-score of 2.81.

CCTAGCAGGACAATCTGGGTCACTCAAGGCTTGA had a PBM binding z-score of 2.13.

As to CCTACTGGGCCAACGTCATTGATCAGTCAAAGCA, the PBM binding z-score was determined as 0.446.

On to CACACAGGGTCAGCTAGGCCAGAGTAGGGACGGC, for which the PBM binding z-score was 3.23.

Regarding GCTTACGGGTCGAAGGTTATAGCATGAATAGAAT, the PBM binding z-score amounted to 0.86.

In the case of CCTGGTTGGTCAGGAGGTCACACACCGGATATGA, the PBM binding z-score turned out to be 4.02.

Consider CAAACTAGGTCACACAGGTCAAAGTCCGTGCGTA, for which the PBM binding z-score amounted to 5.02.

The sequence CCTACTGGGCCAAAAAGGTCATCGATGCCGATAA had a PBM binding z-score of 4.84.

In turn, GCTGCTAGCTCAACTGATGGTCAGCTAAAGCTCG displayed a PBM binding z-score of -0.699.

GCGACTGGGGCAAAGCATGTTACCATAAGGTTGG yielded a PBM binding z-score of 0.192.

For the next assay, the system named is RARg:RXRa (NR concentration 270 nM, RXRa partner concentration 90 nM). The assay is described as above. The method in brief:
as §1
Sequence ACTAGTTGGTCAGCTGAGGTCACAGACAATTCGG had a PBM binding z-score of 4.16.

For the sequence AACACAGGGTCATCGTAGGCCAGAGTACGCACAG, the PBM binding z-score came to 5.74.

TAGCCTAGCTCATTGGGCCAGTATAGTACGCATC: the PBM binding z-score was -0.5.

Sequence CCTACTGGGCCACGAGAGGTCATTGATTCAGTGA gave a PBM binding z-score of 3.95.

As for TTACCAAGTTGAAAGGTCGTTGATGCACGCCTTG, the PBM binding z-score stood at 2.9.

The sequence ACTATTAGTTGAGACGAGGACAACCGATAGGTTG showed a PBM binding z-score of 0.27.

Regarding CCTAGCAGGCCGGGGTCACTCAAGCATTTCGCTT, the PBM binding z-score is 4.98.

On to TCATATAGGTAAAGGTGAAGGTCGAACGATATGA, for which the PBM binding z-score came out at 2.15.

As for CCTACTGGGCCATTAGGTCATTGATATCAACGTT, the PBM binding z-score is 2.38.

Take ACAGACAGTTGATGAAGGTAACTCAGGCTATCAT: the PBM binding z-score was 0.00583.

For the sequence GCTGCTAGGTCAACTGATAGTCAGCTAAAGCTCG, the PBM binding z-score is 4.31.

Regarding TAGCCTAGCTCATGGGCCAGTATACCACGCGAAC, the PBM binding z-score is -0.422.

AGAATGAGGTTATTAAGAACAGGGAATTGCGGTC yielded a PBM binding z-score of 1.14.

The sequence ATCTCTAGGTAAAAGTTCACTGAATCCCGAGGAT had a PBM binding z-score of 3.04.

GATACAGGGTCAAGGCGAGAGTACGCGTATTGAT gave a PBM binding z-score of 5.39.

In the case of AGAATGAGGTTATTAAGATCAGGAAATTGCGGTC, the PBM binding z-score worked out at 1.3.

The sequence GCTAGCAGTCCATTTGGGTCACTCAATGACGGGC yielded a PBM binding z-score of 0.428.

Sequence CCAGATAGGTGAAAGGTAACTCAGTCTGGTACGC came in with a PBM binding z-score of 1.53.

Turning to ATCGAAAGGTCGACGAGGCGAGTATACACCGTTT, the PBM binding z-score was 4.06.

CTCGAAAGGTCGGGCTCAGGTGAGTATACCAAAC: the PBM binding z-score amounted to 4.07.

Take CGAACTAGGTCAAGGATAGTGAATCTCCGCACGC: the PBM binding z-score is 3.74.

ATATGTAGGTTATCGGGTCATTCGGTTTGCGCAT gave a PBM binding z-score of 3.2.

Regarding ATCTCTAGGTAAGACTCAGTGCAGTGAAGAACGC, the PBM binding z-score amounted to 0.0414.

Sequence CGTCCAAGGGCAGAGAGGTCAGTGAATGCCGAGT showed a PBM binding z-score of 3.5.

For the sequence AATACAGGGTCATCGTAGGCCACAGTACGCACAG, the PBM binding z-score turned out to be 6.

ATCTCTAGGTAAGAGTCAGTTCAGTGAAGAACGC returned a PBM binding z-score of 0.338.

Regarding AGAACGAGGGCAATGAGTTGATAGCCCGGGTGGC, the PBM binding z-score was 0.874.

In turn, TCTGCTCGGTCAACGATGGTCAGCTAATCTGCTA showed a PBM binding z-score of 1.41.

AGTCAAAGTTCACTAGGTAACGTAGGATTCAGCT yielded a PBM binding z-score of 4.87.

As to TCTGCTAGGTCAGTTGGTCATCTAACGAGCTGCC, the PBM binding z-score came to 2.87.

For CCTAGCAGGACAATCTGGGTCACTCAAGGCTTGA, the PBM binding z-score is 1.2.

CCTACTGGGCCAACGTCATTGATCAGTCAAAGCA displayed a PBM binding z-score of -0.195.

On to CACACAGGGTCAGCTAGGCCAGAGTAGGGACGGC, for which the PBM binding z-score was 4.52.

On to GCTTACGGGTCGAAGGTTATAGCATGAATAGAAT, for which the PBM binding z-score was found to be 2.31.

As to CCTGGTTGGTCAGGAGGTCACACACCGGATATGA, the PBM binding z-score came out at 4.98.

For CAAACTAGGTCACACAGGTCAAAGTCCGTGCGTA, the PBM binding z-score came to 6.04.

Consider CCTACTGGGCCAAAAAGGTCATCGATGCCGATAA, for which the PBM binding z-score came out at 5.18.

GCTGCTAGCTCAACTGATGGTCAGCTAAAGCTCG: the PBM binding z-score is -0.731.

GCGACTGGGGCAAAGCATGTTACCATAAGGTTGG showed a PBM binding z-score of 0.235.

These data come from the supplement of paper PMC6555819.
